# HT1080-NT tox: kills 2HG-producing HT-1080-NT fibrosarcoma cells; HT-1080-NT fibrosarcoma viability, CellTiter-Glo ATP luminescence, 48 h; Potency, µM (doses to about 46.1 µM), without a hit: at the top dose activity, negative = less viability, usual class: cytotoxic; 360,000 compounds, 1.6% hits; AID 686970;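 further: NT is the 2HG producing partner of a matched IDH1 knockdown line; 0% = DMSO-treated cells and -100% = media-only wells without cells; nearly all actives have a fitted effect of over 55% in size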
#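 Compounds were tested in concentration-response format on HT-1080-NT cells for 48 hours at 37 degrees C. Cell viability came from CellTiter-Glo luminescence; curves were classified by r2, response magnitude and activity.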
# HT1080 IDH1KD tx: kills HT-1080 cells with IDH1 knockdown | 360,000 compounds, 2% hits | HT-1080 IDH1 knockdown viability, ATP luminescence, 48 h | Potency, µM (titrated, usually from 46.1 µM), inactives show top-dose activity, negative = toxicity, usual class: cytotoxic;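 further: 0% = DMSO wells and -100% = cell-free medium wells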
#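 Cytotoxicity counter-line: IDH1KD HT-1080, 48 h, CellTiter-Glo. Curves classed by r2, magnitude and activity.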
# HepG2 viability: HepG2 cytotoxicity, counter-screen for TGF-b inhibitors; AID 588856; HepG2 CAGA-GFP viability, ATP luminescence, 18 h; 410,000 compounds, 0.76% hits; Potency, µM (top dose mostly 46.1 µM), without a hit: at the top dose activity change, negative = cytotoxicity, usual class: cytotoxic
#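 CellTiter-Glo luminescence gave cytotoxicity after 18 hours at 37 degrees C. The cells were HepG2 CAGA-GFP in 1% FBS DMEM, stimulated with 500 pg/mL TGF-beta after compound addition. %Activity was normalised to no-cell wells (complete cell-killing) and DMSO (no toxicity), and curves were fitted and classified.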
# S2 tox: reduces viability in counter-screen for ATXN expression inhibitors; S2 cells (HEK-293 line with an ATXN2-luciferase reporter) viability, CellTiter-Fluor protease fluorescence, 24 h; Potency, µM (titrated, usually from 56.7 µM), usual class: cytotoxic; 400,000 compounds, 0.49% hits; further: nearly all actives have a fitted effect of over 40% in size
# TGFb SMAD3 inh: inhibitors of TGF-b signaling. 410,000 compounds, 1.2% hits. Potency, µM (top dose mostly 46.1 µM), for the others: top-dose activity, negative = inhibition, usual class: inhibitors. HepG2 CAGA-GFP TGF-b/SMAD3 reporter, GFP fluorescence, 18 h; TGF-beta stimulated, 500 pg/mL final; further: on the % scale 0 is the no-effect control and ±100 the full control effect; nearly all actives have a fitted effect of over 65% in size
#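 First, reporter cells (HEPG2 CAGA-GFP) rested 2 h at 37 degrees C. Next, compounds were pinned in and TGF-beta added to 500 pg/mL final. After 18 h, GFP was imaged per cell and summed per well.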
# ATXN2 expr inh: ATXN2 expression inhibition; 360,000 compounds, 0.72% hits; HEK-293 ATXN2-luciferase reporter, luminescence, 24 h; Potency, µM (titrated, usually from 57 µM), inactives show at the top dose activity change, negative = inhibition, hits mostly inhibitors; further: on the % scale 0 is the no-effect control and ±100 the full control effect; nearly all actives have a fitted effect of over 55% in size
#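 ATXN2-luciferase reporter cells (luciferase flanked by upstream and downstream ATXN2 gene portions) were treated 24 h at 37 °C with compounds at up to 57 uM. SteadyGlo luminescence gave expression; GF-AFC fluorescence gave viability.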
# * = called active by the depositor; i = inactive; ? = inconclusive; . = no result given. Hits are enriched below; roughly 3.8% of the tested compounds scored in any of these assays. The call rests on the fitted dose curve; in most records, active means well fitted curve in the direction sought with a large enough effect; inconclusive means small, poorly fitted or top-dose-only effect, or another doubt; inactive means no such curve, though single readings can be large; an effect the other way counts as inactive or inconclusive. Potency means the concentration at half of the fitted maximal effect.
SMILES,HT1080-NT tox,HT1080 IDH1KD tx,HepG2 viability,S2 tox,TGFb SMAD3 inh,ATXN2 expr inh
Cc1ccc(C)c(N2CCN(C(=O)c3cccn4c(=O)c5sccc5nc34)CC2)c1,13µM*,16.4µM*,-23.5%,i,-20.4%,18.2%
Cc1noc(C)c1CSc1nnc2n(-c3ccccc3)c(=O)c3ccccc3n12,16.1%,-8.8%,8.0%,i,-0.4%,8.7%
Cc1ccc(N=C2NC(=O)/C(=C/c3cccn3C)S2)cc1,-29.4%,10.3µM*,5.8%,i,-2.6%,.
CCn1c2ccc(C)cc2c2nnc(NN)nc21,-4.6%,-16.7%,-29.6%,i,14.1µM*,-18.9%
Cc1cc(C)c(C)c(OC(=O)c2sc(Cl)nc2C)c1,-10.1%,-20.9%,1.3%,22.4µM*,-0.3%,20µM*
C[N+](C)(CCOc1ccccc1)Cc1cccs1,.,.,.,i,.,0.9%
Cc1nc2nc(-c3ccc(F)cc3)cn2nc1C,1.5%,-2.8%,-19.0%,.,0.3%,.
CC(C)Cc1ccc(-c2cc3nc(NCCc4ccc(S(N)(=O)=O)cc4)ccn3n2)cc1,?,23.1µM*,-32.4%,i,11.1%,-19.4%
O=C(Nc1ccc(Cl)cc1)C1Cc2c(-c3ccc(Cl)cc3)ccnc2O1 (stereo unspecified),?,?,-57.4%,i,?,?
CCOc1ccc(NC(=O)CCc2c(C)nc3cc(-c4ccccc4OC)nn3c2C)cc1,.,.,-4.1%,i,-27.1%,1.3%
CCCCCOc1ccc(Br)cc1CSC(=N)N,?,?,-102.1%,.,?,.
COc1cc(OC)c(C#N)c(S(=O)(=O)Cc2ccccc2)c1,25.5%,7.9%,1.3%,i,-8.5%,-3.6%
CCNC(=S)NNc1ccccc1,8.2µM*,6.51µM*,10.0%,i,-7.4%,-17.6%
COc1cccc(NC(CNS(=O)(=O)c2ccc(Cl)cc2)c2ccccc2)c1 (stereo unspecified),.,.,-101.5%,?,11.2µM*,?
Cc1ccc(Cc2c(C)c(C#N)c3[nH]c4ccccc4n3c2=O)cc1,-16.5%,-20.1%,-24.9%,i,?,?
Cc1ccc(CC(=O)NCc2ccc(Cl)cc2)cc1,20.6µM*,9.2µM*,-20.5%,?,-17.2%,.
O/N=C(/CI)c1ccc2ccccc2c1,.,.,0.3%,.,1.4%,.
O=C1Cc2ccccc2C1=C1C=c2ccccc2=C1,.,.,-0.2%,.,-1.0%,.
O=C1NC(c2cccc3ccccc23)Nc2ccc(Cl)cc21 (stereo unspecified),0.581µM*,0.517µM*,-5.6%,?,3.98µM*,?
O=S(=O)(c1ccc(N2CCC(c3ccc(Cl)cc3)=N2)cc1)N(CCO)CCO,-20.5%,-28.6%,20µM*,.,?,-27.1%
CCCCNC(=O)c1ccc(Cn2c(=S)[nH]c3c([nH]c4ccc(OC)cc43)c2=O)cc1,?,18.4µM*,-60.4%,.,?,?
S=C(NN=Cc1ccccn1)N(Cc1ccccn1)Cc1ccccn1,-21.3%,?,-21.3%,?,?,7.94µM*
CN(C(=O)CSc1nc2ccc(NC(=O)COc3ccc(F)cc3)cc2s1)c1ccccc1,.,.,-9.0%,.,.,.
O=C(NCc1cccs1)c1noc2c1CCCC2,?,17.8µM*,-4.0%,i,-4.2%,0.0%
COCC(C)Nc1ncnc2c1cnn2-c1cccc(Cl)c1 (stereo unspecified),.,.,-31.8%,i,10.8%,51.3%
Nc1c(C(=O)N/N=C/c2ccc(F)cc2)oc2nc(-c3ccccc3)cc(-c3ccco3)c12,?,20.6µM*,-52.5%,.,43.9%,-32.2%
